Laboratory results: PubChem BioAssay (EPA / NIEHS)
Values joined by “and” are separate entries in the source; they are usually repeats but may differ in a detail not shown here. Identical values can stand only once. Active and inactive are the calls of the source. Rule for the calls: active = hit-call score of the fitted dose curve at least 0.9, where 1 is the maximum; inactive = score below 0.9.

read-out: Phosphatase and tensin (PTEN), PTEN (gene 5728); assay: LTEA_HepaRG_PTEN: Life Technologies and Expression Analysis (LTEA) Assay for Phosphatase and tensin (PTEN) using HepaRG (AID 2283523); conditions: mRNA level, 48 h; actives raise or lower the signal
Procedure: LTEA_HepaRG is a cell based, multiplexed-readout assay that uses HepaRG, a human liver cell line, with measurements taken at 48 hours after chemical dosing on a 96-well plate.LTEA_HepaRG_PTEN is one of 102 assay component(s) measured in the LTEA HepaRG cell culture assay. It is a marker of Cell proliferation, survival, death.Data from the assay component LTEA_HepaRG_PTEN was analyzed into 1 endpoint. This assay endpoint, LTEA_HepaRG_PTEN, was analyzed with bidirectional fitting relative to DMSO as the negative control and baseline of activity. Using a type of inducible reporter, measures of mRNA induction for gain or loss-of-signal activity can be used to understand regulation of transcription factor activity. To generalize the intended target to other relatable targets, this assay endpoint is annotated to the phosphatase intended target family, where the subfamily is dual-specific phosphatase.
A total of 1060 chemcials from the ToxCast library were tested in eight-point concentration-response experiments. Cell culture and cytotoxicity assays were conducted at Thermo Fisher Scientific's Custom Services facility (Madison, WI). A single lot of human HepaRG cells (Thermo Fisher Scientific, Frederick, MD) was used for the cell culture experiments. 96-well format collagen type I coated plates of human HepaRG cells were prepared using established methods. Briefly, cryopreserved HepaRG cells were thawed, plated at a density of approximately 100,000 cells/well in HepaRG Thaw, Plate, and General Purpose media (HPRG770, Thermo Fisher Scientific), and incubated for 48 hours. 0.5% DMSO was selected as vehicle control to balance the requisite need of DMSO in HepaRG cultures to maintain differentiation (for example, baseline metabolism, proportions of hepatocytes vs. cholangiocytes), while enabling further hepatic receptor pathway activation (for example, PXR and CAR) in response to chemical exposure. 48 hours after plating, the culture medium was replaced with HepaRG Serum-Free Incudtion Media. Cells were exposed to each test chemical in duplicate and maintained in CO2 incubators for another 48 hours. Chemical plates were thawed to room temperature and 200x concentrations of treatment groups were prepared. 8-point conentration-reponse curves were made with the highest exposure at 100 uM, followed by half-log dilutions, all in 0.5% DMSO. Each test plate contained variouse controls, induction positive controls (1mM phenobarbital), cytotoxicity positive controls ([…] aflatoxin B1), vehicle controls (0.5% DMSO), and total lysis controls (0.5% DMSO). Cell morphology images were taken using an Essen IncuCyte FLR automated microscope, with six 96-well plates imaged in about 24 minutes. Images were captured and exported and JPEG files. Spent culture media was transfered to black-well plates for the LDH assay, and remaining media was sorted at -80 C for later use. Cells were treated with RLT buffer and frozen until shipped for gene expression analysis. Total RNA was isolated from the cell suspension in 75 uL of Buffer RLT (Qiagen, Germantown, MD 20874) by Quintiles/Expression Analysis (Durham, NC) using a custom isolation procedure. Total RNA from each plate well was transferred to a preamplification plate. Fluidigm's 96.96 Dynamic ArrayTM (Fluidigm, Amsterdam, the Netherlands) technology was used for gene expression analyses by quantitative reverse transcription polymerase chain reaction (qRT-PCR, performed by Quintiles/Expression Analysis, Durham, NC)89. Standard TaqManTM Assays (Applied Biosystems/ThermoFisher Scientific, Foster City, CA) were used to assess the expression of 93 genes selected based on their selectivity and sensitivity to important hepatic receptors known to be modulated by environmental chemicals; importance in human hepatocyte functionality; and hepatotoxicity. […]

| SMILES | outcome | AC50 |
| --- | --- | --- |
| CC(Oc1ccc(Cl)cc1Cl)C(=O)O (stereo not given) | inactive |  |
| CCCCOC(=O)c1ccccc1C(=O)OCCCC | inactive |  |
| CCOC(=O)CC(SP(=S)(OC)OC)C(=O)OCC (stereo not given) | inactive |  |
| Oc1ccccc1-c1ccccc1 | inactive |  |
| CCCC1COC(Cn2cncn2)(c2ccc(Cl)cc2Cl)O1 (stereo not given) | inactive |  |
| N#Cc1cc(Br)c(O)c(Br)c1 |  | 26.1 µM (active) |
| CCCN(CCC)c1c([N+](=O)[O-])cc(S(N)(=O)=O)cc1[N+](=O)[O-] |  | 93.1 µM (active) and 75.5 µM (active) and 76.5 µM (active) |
| CS/C(C)=N/OC(=O)N(C)SN(C)C(=O)O/N=C(\C)SC | inactive |  |
| N#Cc1nn(-c2c(Cl)cc(C(F)(F)F)cc2Cl)c(N)c1S(=O)C(F)(F)F (stereo not given) | inactive |  |
| CNC(=S)S | inactive |  |
| CO/C=C(/C(=O)OC)c1ccccc1Oc1cc(Oc2ccccc2C#N)ncn1 | inactive |  |
| C=CCC1=C(C)[C@@H](OC(=O)[C@@H]2[C@@H](C=C(C)C)C2(C)C)CC1=O | inactive |  |
| CCOC(=O)C(Cl)Cc1cc(-n2nc(C)n(C(F)F)c2=O)c(F)cc1Cl (stereo not given) | inactive |  |
| COc1ccc(C(c2ccc(OC)cc2)C(Cl)(Cl)Cl)cc1 | inactive |  |
| CCNc1nc(Cl)nc(NC(C)C)n1 | inactive |  |
| N#CC(CCc1ccc(Cl)cc1)(Cn1cncn1)c1ccccc1 (stereo not given) | inactive |  |
| COC(=O)C=C(C)OP(=O)(OC)OC | inactive |  |
| CCc1nn(C)c(C(=O)NCc2ccc(C(C)(C)C)cc2)c1Cl |  | 50 µM (active) |
| CCON=C(CC)C1=C(O)CC(c2c(C)cc(C)cc2C)CC1=O (stereo not given) | inactive |  |
| COc1nc(NC(C)C)nc(NC(C)C)n1 | inactive |  |

| SMILES | outcome | AC50 |
| --- | --- | --- |
| Fc1ccc(Oc2ccnc3cc(Cl)cc(Cl)c23)cc1 | inactive |  |
| CCOc1cc(Oc2ccc(C(F)(F)F)cc2Cl)ccc1[N+](=O)[O-] | inactive |  |
| COC(=O)C(C)Oc1ccc(Oc2ccc(Cl)cc2Cl)cc1 (stereo not given) | inactive |  |
| O=C(Nc1ccccc1)Nc1ccnc(Cl)c1 |  | 75.2 µM (active) |
| OC(c1ccc(Cl)cc1)(c1cncnc1)c1ccccc1Cl (stereo not given) | inactive |  |
| C=CC1(C)OC(=O)N(c2cc(Cl)cc(Cl)c2)C1=O (stereo not given) | inactive |  |
| O=C(O)COc1nc(Cl)c(Cl)cc1Cl | inactive |  |
| COP(=S)(OC)Oc1nc(Cl)c(Cl)cc1Cl | inactive |  |
| C#CCOS(=O)OC1CCCCC1Oc1ccc(C(C)(C)C)cc1 (stereo not given) |  | 30.7 µM (active) |
| CCCCNC(=O)OCC#CI | inactive |  |
| CNC(=O)ON=CC(C)(C)SC | inactive |  |
| CCCCC(CC)COC(=O)c1ccccc1C(=O)OCC(CC)CCCC (stereo not given) | inactive |  |
| COC(=O)N(OC)c1ccccc1COc1ccn(-c2ccc(Cl)cc2)n1 |  | 78.5 µM (active) |
| CC1COC(Cn2cncn2)(c2ccc(Oc3ccc(Cl)cc3)cc2Cl)O1 (stereo not given) |  | 78.5 µM (active) |
| CC(C)C1(C)N=C(c2nc3ccccc3cc2C(=O)O)NC1=O (stereo not given) | inactive |  |
| COP(N)(=O)SC (stereo not given) | inactive |  |
| CON(C)C(=O)Nc1ccc(Cl)c(Cl)c1 | inactive |  |
| Cc1cc(Cl)ccc1OCC(=O)O | inactive |  |
| CC1=C(C(=O)Nc2ccccc2)SCCO1 | inactive |  |
| CCOP(=S)(OCC)SCn1c(=O)oc2cc(Cl)ccc21 | inactive |  |
